This is part of a sample that, as a whole, favours compounds with a hit. Of some 83,000 tested, about 20% had one in any assay.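 Cells were grown in 96-well plates and exposed to the test compound at a single concentration for 48 hours; results are reported as percent growth, with values below 10 considered active.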 Unmarked numbers belong to inactive results. Active and inactive are the calls of the source.

The subject of the assay is MOLT-4 leukemia. Description: NCI-60 one-dose screen, 48 h (100 = growth as untreated, 0 = no growth, -100 = all killed). The conditions noted are these: 10 µM unless noted.
Take `COc1cc(OC)cc(C2=C3CC[C@@H]4[C@H](CC[C@]5(C)C(=O)CC[C@@H]45)C3=CC3C(O)c4cccnc4N4C(=O)COC234)c1` (stereo not given in full): the growth was 96.2%.
Then `CC(=O)Cc1nsc(NC(=O)c2cc(-c3cc(Cl)cc(Cl)c3)oc2C)n1`, with 96.7%.
Then `CCOC(=O)c1cn2ncnc(Oc3ccc(NC(=O)NC4CCCCC4)c(Cl)c3)c2c1C`, with 75.1%; and `Cc1nnc(NC(=O)c2nc(S(=O)(=O)Cc3ccc(F)cc3)ncc2Cl)s1`, with 11.3%; and `C#CCOc1ccc2ncnc(Nc3ccc(NC(=O)CCl)cc3)c2c1`, with -8.27% (active).
Then `CCOC(=O)C#Cc1c(C(=O)OCC)nnn1[C@@H]1O[C@H](CO)[C@H]2OC3(CCCCC3)O[C@H]21`, with 22.3%; and `C/C(=N/O)c1ccc(F)cc1`, with 77.7%.
Regarding `CCOC(=O)Cn1c(O)c(N=Nc2ccc(S(N)(=O)=O)cc2)c2cc(Br)ccc21`, the growth was 77%.
With `Cc1nc(N2CCOCC2)sc1S(N)(=O)=O`, the growth is 107%.
For `COc1ccc(OC)c(C(=O)/C=C/c2cc3c(c(OC)c2OC)OCO3)c1` the value was 52.8%; for `O=c1oc2ccccc2cc1C1=NN=C(SCc2ccccc2)SC1`, 97%; for `COc1ccc(C(=S)N2CCN(c3ccccc3Cl)CC2)cc1OC`, 76.4%.
Then `Cc1ccc(/C=C2\CN(C(=O)OC(C)(C)C)C/C(=C\c3ccc(C)cc3)C2=O)cc1`, with 34.7%; and `O=C(Nc1nn(-c2ccc(Cl)cc2Cl)nc1-c1ccccc1)c1ccccc1`, with 83.5%.
For `CCN(CC)c1ccc(/C=C/C(=O)c2ccc(Nc3nc(Nc4ccccc4)nc(Nc4ccccc4)n3)cc2)cc1` the value was 22.6%.
With `COC(=O)[C@H]1CCCN1C[C@@H](O)CN1C(=O)/C(=C\c2cc(OC)c(OC)c(OC)c2)c2ccccc21`, the growth was 81.6%.
Then `CN(C)c1ccc(Nc2cc(-c3cccc(OC(F)(F)F)c3)nc3ccc(N4CCCC4)cc23)cc1`, with 2.94% (active).
Then `O=C(Nc1cc(Cl)ccc1O)c1ccc(Nc2ccnc(C(F)(F)F)c2)cc1`, with 19.2%; and `COc1cc(OC)c2sc(-c3ccc(-n4cncc4-c4ccc(OC)c(OC)c4)cc3)nc2c1`, with 33.6%; and `O=C1c2cccnc2C(=O)c2c1c(C(=O)NCCCN1CCCCC1)c1ccccn21`, with -43.9% (active).
Then `CCOC(=O)c1ccc2[nH]c(O)c(C(=Nc3ccc(N(C)C(=O)CN4CCN(C)CC4)cc3)c3ccccc3)c2c1`, with -14% (active); and `CCN1C(=O)N(CC)C2C1NN=c1s/c(=C\c3cccc([N+](=O)[O-])c3)c(=O)n12` (stereo not given), with 15.6%.
With `CC1=C(Nc2ccc(N3CCN(C)CC3)cc2)C(=O)c2cncnc2C1=O`, the growth was -11.9% (active).
For `O=C1Nc2ccc(Br)cc2/C1=N/c1n[nH]c(=S)s1` the value was 100%; for `CCN(c1ccc(Cl)cc1)c1nc(-c2ccc([N+](=O)[O-])cc2)cs1`, 96.9%.
For `C=C(C)[C@@H]1CC[C@]2(C)[C@H](CC=C3[C@@H]4[C@H](C)[C@@H](C)CC[C@]4(CO)CC[C@]32C)[C@@]1(C)CCCN` the value was -10.6% (active); for `O=C(/C=C(/C=C/c1cccc2[nH]ccc12)OB(F)F)/C=C/c1cccc2[nH]ccc12`, -11.9% (active); for `CCN1CC(=O)N(/N=C2\C(=O)Nc3ccccc32)C1=S`, 98%.
Then `CCN1CCN(c2cc(C(=O)Nc3nc(-c4cc(OC)c(OC)c(OC)c4)cs3)cc(C(F)(F)F)c2)CC1`, with 43.9%.
As for `COc1ccc(-c2nc(/C=C3\SC(=NCc4ccccc4)NC3=O)c3ccccn23)cc1`, the growth was 11.1%.
For `CCOC(=O)C(=Cc1cccc(Br)c1)C(=O)OCC` the value was 16.6%; for `N#CC1=C(N)Oc2c(sc3c(F)cccc23)C1c1ccc(F)cc1` (stereo not given), 18.4%; for `CCOc1nc(-c2ccccc2)cc2c(O)c(C(=O)NN)[nH]c(=O)c12`, 113%.
For `O=C1c2cccc(NCCN=Cc3cc(O)ccc3O)c2C(=O)c2c(NCCN=Cc3cc(O)ccc3O)cccc21` the value was -53.1% (active); for `C=CCn1cc(-c2nc3ccccc3s2)c2cc(-c3ccc4c5c(cccc35)C(=O)N(N)C4=O)ccc21`, 96.5%.
For `CCOC(=O)CNP(=O)(OC[C@@H](Cc1ccccc1)NC(=O)c1cc2ccccc2s1)Oc1ccccc1` (stereo not given in full) the value was 54.8%.
Take `CCC(=C(c1ccc(OCCN2CCCC2)cc1)c1ccc(OCCN2CCCC2)cc1)c1ccc(Cl)cc1`: the growth was -27.2% (active).
Then `Oc1c(Cl)cc(Cl)c2ccc(Cn3cc(-c4ccc(C(F)(F)F)cc4)nn3)nc12`, with -8.16% (active); and `O=C(NCCCCNC(=O)OCc1ccc2c(Cl)cc(Cl)c(O)c2n1)OCc1ccc2c(Cl)cc(Cl)c(O)c2n1`, with 22.6%; and `CCN(CC)CCNC(=O)c1cn2ncnc(Oc3ccc(NC(=O)Nc4ccc(Cl)c(C(F)(F)F)c4)c(F)c3)c2c1C`, with -20.8% (active).

These data come from PubChem BioAssay (NCI).
